Data taken from PubChem BioAssay (NCI).
The panel holds about 83,000 compounds, 20% with a hit somewhere; the sample as a whole holds those more often.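 In brief: 96-well plates, 48 h treatment, single concentration, percent growth endpoint.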 Unmarked numbers belong to inactive results. The source made the active and inactive calls. Rule for the calls: active = growth percent below 10; inactive = the rest.

What was measured:
Assay in all cases: NCI-60 one-dose screen, 48 h (100 = growth as untreated, 0 = no growth, -100 = all killed)
Conditions in all cases: 10 µM
[1] = tested on: DU-145 prostate
[2] = tested on: K-562 leukemia
[3] = tested on: MALME-3M melanoma
[4] = tested on: MDA-MB-231 breast
[5] = tested on: RXF 393 renal
[6] = tested on: SF-268 CNS
[7] = tested on: SF-295 CNS
[8] = tested on: SF-539 CNS
[9] = tested on: UACC-257 melanoma
[10] = tested on: M14 melanoma

| SMILES | growth [1] | growth [2] | growth [3] | growth [4] | growth [5] | growth [6] | growth [7] | growth [8] | growth [9] | growth [10] |
| --- | --- | --- | --- | --- | --- | --- | --- | --- | --- | --- |
| CCCCCc1cc[n+](CC(=O)c2ccc(Cl)cc2)cc1 | 95.2% | 90.7% | 89.8% | 76.6% | 95.6% | 84.7% | 94% | 93.9% | 97.5% | 85.9% |
| O=C1NN(c2ccccc2)C(c2cccnc2)=N/C1=C\c1cccnc1 | 93.1% | 102% | 105% | 92.6% | 99.5% | 89.4% | 95.1% | 102% | 105% | 91.7% |
| CCN(CC)CCOC(=O)c1ccc(NC(=O)Nc2cccc(Cl)c2)cc1 | 105% | 91.1% | 97.6% | 93.7% | 99.4% | 97.3% | 93% | 98.7% | 91% | 103% |
| C(=C\c1nc2ccccc2s1)/c1ccc(N2CCOCC2)s1 | 92.4% | 31.8% | 103% | 75.5% | – | 98.2% | 69% | 81.1% | 90.2% | 36.6% |
| CC(C)c1ncc(CO)n1Cc1c(Cl)cccc1Cl | 106% | 92.3% | 103% | 115% | 95.8% | 96.5% | 96.1% | 98.7% | 106% | 109% |
| Cc1cc(C(C)(C)CC(C)(C)C)ccc1OCCOCC[N+](C)(C)Cc1ccccc1 | 22.4% | -53.8% (active) | -35.5% (active) | -67.7% (active) | – | -69.7% (active) | -14.3% (active) | -82.6% (active) | 22.9% | -83.2% (active) |
| Cc1cc(Cl)ccc1Nc1nc(C(F)(F)F)ccc1C(=O)N/N=C/c1ccccc1Cl | 36.4% | 56.3% | 30% | -15.5% (active) | 24.1% | 31.1% | 8.72% (active) | 6.63% (active) | 6.87% (active) | 9.99% (active) |
| O=c1oc2c3ccc4cnccc4c3[nH]c2c2ccccc12 | 16.9% | 21.1% | -80.8% (active) | 68.2% | – | 23% | 75.6% | -72.1% (active) | 1.25% (active) | 67.3% |
| COc1cc(C2CC(=O)Nc3c2c(C)nn3-c2nc3ccccc3[nH]2)cc(OC)c1O (configuration not stated) | 96.4% | 75.7% | 47.3% | 7.76% (active) | 10.4% | 40.1% | -34.2% (active) | 72.8% | 44.4% | 9.64% (active) |
